Rows were chosen to be rich in hits. Some 4.1% of all compounds tested hit in one or more screens of this group.
hcDAF-12 act = H. contortus DAF-12 nuclear receptor activators, primary screen, cell-based, luminescence, HEK293, lit1-tk-luc reporter; HEK293 hcDAF-12 lit1-tk-luc reporter; 0% DMSO, 100% Δ7-dafachronic acid; activation, % at 6.8 µM; hit rate 1.4% among 370,000;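 active = activation above the mean of all tested compounds plus 3 SD, cut at about 5.5% in these data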
DAX1 inh-1 = DAX1 (NR0B1) inhibitors, primary screen, cell-based, HEK293, Gal4-DAX1, luciferase luminescence; Nuclear receptor subfamily 0 group B member 1 (Homo sapiens), P51843; HEK293 Gal4-DAX1 luciferase reporter; inhibition, % at 6.75 µM; hit rate 0.99% among 340,000; AID 504766, 2011;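 active = inhibition above the mean over all tested compounds plus 3 SD, cut at about 4.2% in these data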;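 also: inhibition shows as a rise in luminescence from relieved DAX1 repression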
Target sequence (P51843 207-470 limits assumed): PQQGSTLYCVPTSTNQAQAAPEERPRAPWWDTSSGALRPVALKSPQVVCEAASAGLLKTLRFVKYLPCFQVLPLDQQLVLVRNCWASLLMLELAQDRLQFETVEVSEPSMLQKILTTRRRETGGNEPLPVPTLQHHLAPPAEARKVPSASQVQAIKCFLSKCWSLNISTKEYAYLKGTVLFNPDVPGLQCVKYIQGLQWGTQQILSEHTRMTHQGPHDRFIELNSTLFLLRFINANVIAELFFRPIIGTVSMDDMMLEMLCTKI
ssDAF12 agonist = S. stercoralis DAF-12 nuclear receptor activators, primary screen, cell-based, luminescence, HEK293, GRIP1 co-expression, lit1-tk-luc. HEK293 ssDAF-12/GRIP1 lit1-tk-luc reporter; % of 3 µM dafachronic acid response. AID 652126, 2013. activation, % at 6.8 µM. hit rate 1% among 370,000. Nuclear hormone receptor DAF-12 (Strongyloides stercoralis);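 active = activation above the mean over all tested compounds plus 3 SD, cut at about 0.9% in these data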
DAX1 inh-2 = DAX1 (NR0B1) inhibitors on StAR promoter, primary screen, cell-based, luminescence, SF-1 (NR5A1), full-length DAX-1; AID 652010, 2013; hit rate 1.1% among 370,000; HEK293T StAR-luciferase reporter, SF-1/DAX-1 repression relief; inhibition, % at 6.8 µM;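 active = inhibition above the mean over all tested compounds plus 3 SD, cut at about 3.6% in these data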;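 also: higher inhibition means more luminescence from relief of DAX-1 repression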
hgDAF-12 ag = H. glycines DAF-12 receptor agonists, primary screen, cell-based, luminescence, HEK293, GAL4 fusion, UAS-luciferase. Nuclear hormone receptor DAF-12 (Heterodera glycines), GAL4 fusion. HEK293 GAL4-hgDAF12 UAS-luciferase reporter, agonist luminescence; normalized to butyrate control. activation, % at 6.8 µM. hit rate 1.8% among 370,000;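 active = activation above a cutoff set at the mean of all screened compounds plus 3 SD, cut at about 10% in these data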
Large screens that a line does not name were inactive.

COc1ccc(CNC(=O)O[C@H]2CC[C@@]34CCCN3C(=O)CCC[C@H]4[C@H]2C)cc1	none (no result: DAX1 inh-1, DAX1 inh-2)
O=C(NN=Cc1ccccc1O)C(=O)Nc1ccc(F)cc1	none (no result: DAX1 inh-1)
COc1ccc(/C=N/Nc2nc3ccccc3[nH]2)c(OC)c1OC	DAX1 inh-1 7.5
COCCNC(=O)c1cc2c(-c3ccccc3F)nn(C)c2s1	none
O=C(/C=C/c1cccs1)Nc1ccc(N2CCOCC2)c(S(=O)(=O)Nc2ccccc2Cl)c1	none
COc1ccc(NC(=O)Nc2ccc(F)cc2F)cc1	ssDAF12 agonist 1.1
CCOC(=O)/C(=C\c1c[nH]c2ccccc12)NC(C)=O	ssDAF12 agonist 1.4
CCC(C)n1c(=S)[nH]c2c(sc3ccc([N+](=O)[O-])cc32)c1=O (stereo not given)	ssDAF12 agonist 3.4
CN(C)/C=C/C(=O)/C=C/c1ccc(Cl)cc1	none
COC(=O)C1CCN(C(=O)COC(=O)c2cc(-c3cccs3)nn2-c2ccccc2)CC1	DAX1 inh-1 4.6
COC(=O)C1=C(C)Nc2ccc(C)cc2S1	DAX1 inh-1 4.2
O=C(Nc1ccccc1)OCCN1C(=O)CCC12CCC(c1ccc(Cl)cc1)CC2 (stereo not given)	none (no result: DAX1 inh-1)
N/C(=N\NC(=O)c1ccccc1)c1cc2ccccc2oc1=O	hgDAF-12 ag 12.2
C=CCN1C(=O)[C@@H](CC(=O)N2CCCCC2)[C@]2(C(=O)OCC)CCCCC/C=C/12	none (no result: DAX1 inh-1)
O=C(Cc1c[nH]c2ccccc12)Nc1nccs1	none
Cc1ccc(OCc2nn3c(C4CCCCC4)nnc3s2)cc1	none (no result: DAX1 inh-1)
Cc1ccc(OCC(=O)O/N=C(\N)c2cccc([N+](=O)[O-])c2)cc1C	hcDAF-12 act 6.0
O=C(O)/C=C/c1cccc2c1OCCO2	DAX1 inh-1 7.2
Brc1ccc(CSc2nnc(SCc3ccccc3)s2)cc1	none (no result: DAX1 inh-1)
COc1ccc(C(C(=O)N(C)C2CCCC2)N(Cc2ccc(F)cc2)C(=O)c2ccc3ccccc3c2)cc1OC (stereo not given)	none (no result: DAX1 inh-1)
O=C(c1ccco1)N1CCN(c2nc3ccsc3c(=O)s2)CC1	DAX1 inh-1 5.1
COc1ccc(-c2nnc(SCc3ccccc3F)o2)cc1	hcDAF-12 act 6.4, DAX1 inh-2 4.4, hgDAF-12 ag 12
C[C@@H]1C[C@H](O)CCCCCC(=O)Cc2cc(O)cc(O)c2C(=O)O1	none (no result: DAX1 inh-1)
C/C(=N\Nc1ccccc1)c1c(O)cc(C)oc1=O	none
N/C(=N\OC(=O)c1cccs1)c1cccnc1	none
COCc1nnc(NC(C)=O)s1	DAX1 inh-1 5.5
Cc1ccc(C)c(CN2CCC(CNC(=O)Nc3ccc(Br)cc3F)CC2)c1	none
CCCCNC(=O)NS(=O)(=O)c1ccc(NC(=O)CSc2nnc(-c3ccc(Cl)cc3)n2N)cc1	none (no result: DAX1 inh-1)
COc1cc2c(cc1OC)C(C)=NC1(CCCCC1)C2	DAX1 inh-1 4.6
O=c1c2ccccc2cnn1Cc1n[nH]c(=S)n1-c1ccc(F)cc1	none
N#CCC[C@@H]1CC[C@]2(CCCN(C(=O)c3ccco3)C2)O1	none (no result: DAX1 inh-1)
Cc1cc(-c2n[nH]c(=S)o2)c(C)n1-c1ccccc1	DAX1 inh-2 4.0 (no result: DAX1 inh-1)
COc1ccccc1C1C(C(N)=O)=C(C)Nc2ncnn21 (stereo not given)	DAX1 inh-1 6.7
CN(C)S(=O)(=O)c1ccc(/C(O)=C2/C(=O)C(=O)N(CCCN3CCOCC3)C2c2ccncc2)cc1 (stereo not given)	DAX1 inh-1 5.1
CCN(CC)c1ccc2cc(-c3nc4ccccc4n3C)c(=O)oc2c1	ssDAF12 agonist 1.0, DAX1 inh-2 3.6
NNc1nc(-c2ccccc2)cs1	hcDAF-12 act 6.0
CCC(C)c1ccc(NC(=O)NCc2cccnc2)cc1 (stereo not given)	none
NC1=NC(=O)/C(=C\c2cccnc2)S1	hgDAF-12 ag 12
O=C(N/N=C/c1ccc(Br)s1)Nc1ccccc1	hgDAF-12 ag 11
CCOc1ccc(CC(=O)C2C(=O)CCCC2=O)cc1OCC	none (no result: hcDAF-12 act, ssDAF12 agonist, DAX1 inh-2, hgDAF-12 ag)
